Out of some 220,000 compounds screened, about 800 (0.36%) were called active.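 How the source made its calls: active means inhibition above about 50% (limit read from the data); inactive means the rest.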 The entries come from a sample that favours actives as a whole.

By inhibition is commonly meant the drop in the measured response relative to a control, in per cent.

In the assay the test system is calpain II (m-calpain), Sus scrofa. Description: m-calpain protease activity blockers – biochemical, fluorogenic peptide substrate, 1536-well, primary screen (AID 1236). As to conditions: purified calpain II, 30 min, at 16 µM, stronger effect = higher value.
Turning to `CCCc1cc(-c2n[nH]c(=S)n2Cc2ccccc2)cs1`, the inhibition is 67.9% (active).

On to `Oc1c(Cl)cc(Cl)c(Cl)c1Cc1c(O)c(Cl)cc(Cl)c1Cl`, for which the inhibition is 109% (active).

Turning to `COc1ccc(C(=O)Nc2cc(C)ccc2NC(=O)COc2ccccc2)cc1`, the inhibition is 51.4% (active).

Consider `COC(=O)Cn1c(O)c(N=NC(=O)OC)c2ccccc21`, for which the inhibition was -10.4% (inactive).

For the compound `O=C(/C=C/c1ccc(Cl)cc1)N1CCN(c2ccccc2[N+](=O)[O-])CC1`, the inhibition is 37.4% (inactive).

As for `O=C(O)C1=C[C@H](c2cccs2)C[C@H](OCCCCO)O1`, the inhibition was -6.55% (inactive).

Consider `COc1ccc(Cl)cc1C(=O)Nc1ccc(N(C)C(C)=O)cc1`, for which the inhibition was -12.6% (inactive).

`CCC/C=C(\CCC)C(NC(=O)Cc1ccccc1)c1ccc(C(=O)OC)cc1` (centres undefined): the inhibition was 3.04% (inactive).

Consider `COc1cc(-n2c(C)nc3cc(C(=O)NCc4ccco4)ccc32)cc(OC)c1OC`, for which the inhibition is 8.54% (inactive).

As to `Cc1c(C(=O)c2cccc([N+](=O)[O-])c2)c2ccccn2c1CCC#N`, the inhibition was 10.5% (inactive).

Turning to `CCOc1c(CNCc2ccc(C(=O)O)cc2)cccc1OC`, the inhibition is -12% (inactive).

For `O=C1CCN(C(=O)Nc2ccccc2)N1`, the inhibition was 9.94% (inactive).

`O=C(Cn1nnc(-c2ccccc2)n1)NCc1ccccc1`: the inhibition was 8.33% (inactive).

Regarding `CC(C)(C)c1cc(C(=O)NN)n(Cc2ccc(Cl)cc2Cl)n1`, the inhibition is 17.2% (inactive).

For the compound `CSCCC(NS(=O)(=O)c1ccc2c(c1)oc(=O)n2C)C(=O)NC1CCCc2ccccc21` (centres undefined), the inhibition was 30.2% (inactive).

Turning to `CCCOc1ccc(NC(=O)C2OC3OC(C)(C)OC3C3OC(C)(C)OC23)cc1` (centres undefined), the inhibition is -15.2% (inactive).

Turning to `O=C1OC(OC(=O)c2ccccc2Br)C(N2CCOCC2)=C1Cl` (centres undefined), the inhibition is -3.83% (inactive).

Regarding `Cc1ccsc1/C=C1\SC(N2CCOCC2)=NC1=O`, the inhibition was 15.5% (inactive).

Regarding `CCCCC(CC)CNC(=O)CCCCn1c(=O)[nH]c2ccsc2c1=O` (centres undefined), the inhibition was 13.6% (inactive).

`CC(=O)c1ccc(NC(=O)N[C@@H](Cc2ccccc2)C(=O)O)cc1`: the inhibition was 5.25% (inactive).

In the case of `Cc1ccnc(NC(=O)Cn2ccc([N+](=O)[O-])n2)c1`, the inhibition was -9.6% (inactive).

As for `COc1ccc(/C=C(\NC(=O)c2ccc(OCC(C)C)cc2)C(=O)OCc2ccco2)cc1`, the inhibition is 14.9% (inactive).

Consider `O=C(Nc1cccnc1)c1cc2cc(Br)ccc2oc1=O`, for which the inhibition was 52.9% (active).

For `COc1ccc(OC(C)C(=O)Nc2cccnc2)cc1` (centres undefined), the inhibition is -45% (inactive).

For the compound `CCn1c(/C=C/Nc2ccccc2)[n+](CC)c2ccc(C(=O)OCC(F)(F)F)cc21`, the inhibition was 52% (active).

For `COc1ccccc1NC(=O)c1c(Br)cnn1C`, the inhibition was -19.7% (inactive).

Turning to `Cc1nc2ccccc2c(C)c1C(=O)c1ccc(F)cc1`, the inhibition was -9.43% (inactive).

With `CCOC(=O)CN/C=C(\C#N)c1ccc(F)cc1`, the inhibition was -15.5% (inactive).

As to `NCCCC[C@@H]1NC(=O)[C@H](CCC(=O)O)NC(=O)c2cc([N+](=O)[O-])cc(I)c2NCC[C@@H](C(N)=O)NC1=O`, the inhibition is -13.1% (inactive).

With `O=[N+]([O-])c1ccc(N2CCN(S(=O)(=O)c3ccc4ccccc4c3)CC2)cc1NCc1ccco1`, the inhibition is -59% (inactive).

Turning to `Cc1cc(C)cc(C(=O)N(CCc2ccccc2)C2=CC3CCC(C2)N3C)c1` (centres undefined), the inhibition is -21.9% (inactive).

Regarding `CC1=NNC(=O)C1CCC(=O)N/N=C\c1cccc(Cl)c1` (centres undefined), the inhibition was -0.56% (inactive).

As to `CCN(CC(=O)NCCc1ccccc1)S(=O)(=O)c1ccccc1`, the inhibition was 13.4% (inactive).

In the case of `COc1ccc(O[C@H]2C=C[C@@H](c3ccccc3)O[C@@H]2CO/N=C/C[C@@H]2C=C[C@H](OC(C)=O)[C@@H](COC(C)=O)O2)cc1`, the inhibition was 27% (inactive).

Consider `O=c1cc(CSc2ccc(Cl)cc2)nc(N2CCOCC2)[nH]1`, for which the inhibition was -33.8% (inactive).

For `O=C(CCS(=O)(=O)Cc1ccccc1)Nc1ccc2c(c1)OCCO2`, the inhibition is -23.4% (inactive).

Consider `Cc1ccc(SCC(=O)c2sc(-c3ccccc3)nc2C)cc1`, for which the inhibition is 66.3% (active).

Take `Cc1ccc(NN=C2C(=O)OC(C)(C)OC2=O)c(C)c1`: the inhibition is 6.22% (inactive).

`COc1ccc(C(=O)Nc2ccc(S(=O)(=O)Nc3onc(C)c3C)cc2)cc1OC`: the inhibition is 29.6% (inactive).

Regarding `C#CCSc1nnc(-c2sc3ccccc3c2Cl)o1`, the inhibition is 50.5% (active).

As for `S=C(NCCc1ccccc1)Nc1ccccc1`, the inhibition was 16% (inactive).

Turning to `CC(C)Oc1ccc(Cc2n[nH]c(=S)n2Cc2ccccc2)cc1Cl`, the inhibition is 15.2% (inactive).

Regarding `C=CCn1c(CCc2ccc(OC(C)C)cc2)n[nH]c1=S`, the inhibition was -15.1% (inactive).

Consider `COc1ccc(Cl)cc1NC(=O)CN(C)Cc1ccc(OC)c(OC)c1`, for which the inhibition is 30.5% (inactive).

`Cc1ccc2[nH]cc(CCNC(=O)c3ccc([N+](=O)[O-])cc3)c2c1`: the inhibition is 9.36% (inactive).

Consider `COc1cc(C(=O)NCc2ccc(-n3cccc3)cc2)cc(OC)c1OC`, for which the inhibition was 8.77% (inactive).

As for `C=CCNc1nc(Nc2ccc(Cl)cc2)nc(OC)n1`, the inhibition was -20.2% (inactive).

`Cc1ccc(N2CCN(/N=C/c3cccs3)CC2)cc1`: the inhibition was -29.6% (inactive).

As for `O=C(OCc1ccc(Br)cc1)c1cccc(-c2nnc(-c3ccccc3)o2)c1`, the inhibition was -6.16% (inactive).

These data come from PubChem BioAssay AID1236 (Emory University Molecular Libraries Screening Center, 2008).
